# Screens from PubChem.
# This excerpt belongs to a sample that is enriched for hits.
# HIV RNase H inh: HIV-1 RT RNase H inhibitors, primary screen, biochemical, fluorescence; Gag-Pol polyprotein (Human immunodeficiency virus type 1 group M subtype B (isolate …; RT-RNase H RNA/DNA duplex cleavage; inhibition, % at 10 µM; hit rate 1.9% among 65,000; AID 565, 2006; in the data active means inhibition above about 50%
# Starred values were filed as active, the others as inactive.
SMILES,HIV RNase H inh
Cc1cc(C)n2c(SCC(=O)N3CCN(S(=O)(=O)c4ccc(Cl)cc4)CC3)nnc2n1,69.6*
O=C(Cn1c(=O)n(-c2ccccc2)c(=O)n1CC(=O)N1CCCCC1)N1CCCCC1,-3.5
COc1ccc(OC)c(S(=O)(=O)NCCc2ccccc2)c1,-11.7
CCCCCCC1/C(=N/O)CCC1C(=O)OC (centres undefined),-5.9
Nc1nc(-c2ccco2)cs1,41.2
c1ccc2[nH]c(NCCCN3CCOCC3)nc2c1,-4.0
c1ccc(Cn2c(-c3ccco3)nc3nc4ccccc4nc32)cc1,0.4
CCOC(=O)c1nn(-c2ccc3c(c2)OCO3)cc1O,2.6
CCOC(=O)CSC1=C(C#N)C(c2ccc(C)cc2)C2=C(CCCC2=O)N1 (centres undefined),-3.6
Cc1ccccc1C(=O)Nc1ccc(Cl)cn1,-13.3
O=S(=O)(Nc1ccc2c(c1)OCO2)c1ccc(Br)s1,13.5
CCOC(=O)N1CCN(c2ncnc3c2cnn3-c2ccc(Cl)cc2)CC1,69.3*
CCOC(=O)c1sc(NC(=O)c2ccc(S(=O)(=O)N3CCOCC3)cc2)cc1C,-14.2
C=CCn1c(SCC(=O)Nc2nccs2)nnc1-c1cc2cccc(OC)c2o1,53.4*
N#CC1=C2SCN(Cc3ccco3)CN2C(=O)CC1c1ccc(Cl)cc1 (centres undefined),54.5*
Cc1cc(C(=O)Nc2sc3c(c2C#N)CCC3)no1,22.4
O=C(Cc1ccccc1)N1CCC(c2nc3ccccc3[nH]2)CC1,3.5
Cc1cc(NC(=O)CSc2ncnc3sc4c(c23)CCC(C)C4)no1 (centres undefined),84.1*
Cc1ccc(NC(=O)C2C3C=CC4(CN(Cc5cccnc5)C(=O)C24)O3)cc1F (centres undefined),1.0
CN(CC(=O)Nc1ccncc1)S(=O)(=O)c1ccc(Cl)cc1,-10.1
Cc1ccc2nsnc2c1S(=O)(=O)N1CCN(Cc2ccc3c(c2)OCO3)CC1,-52.1
OC(CNCC(c1ccco1)N1CCCCC1)c1ccccc1 (centres undefined),-5.4
O=C1OC(Nc2ccc(Br)cn2)c2ccccc21 (centres undefined),1.0
O=C(O)c1cccc(NC(=O)c2cccc(S(=O)(=O)N3CCCCC3)c2)c1,-9.3
CCn1c(SCC(=O)c2cc(C)n(CC3CCCO3)c2C)nc2ccccc21 (centres undefined),-4.0
SMILES,HIV RNase H inh
CCCNC(=O)c1c(N)n(-c2cccc(OC)c2)c2nc3ccccc3nc12,-7.1
CC(C)c1nc(=S)c2ccccc2[nH]1,22.6
CCc1ccccc1S(=O)(=O)Cc1ccc(C(=O)N2CCN(c3ccccn3)CC2)o1,-17.5
COc1cc(NS(=O)(=O)c2ccc(NC(=O)C34CC5CC(CC(C5)C3)C4)cc2)ncn1,-4.5
COc1ccc(Oc2nc(Oc3ccc(OC)cc3)nc(Oc3ccc(OC)cc3)n2)cc1,57.0*
COC(=O)c1sc2cnccc2c1N,-0.6
CC(C)(C)C(=O)CNS(=O)(=O)c1ccc(S(=O)(=O)NC2CCCC2)cc1,1.6
CCn1c(=O)cc(SCC(=O)Nc2ccccc2N2CCN(C)CC2)c2ccccc21,-2.5
CCOC(=O)c1sc(NC(=O)c2c(C)noc2C)c(C(=O)OCC)c1C,7.7
CCN(CC)C(=O)c1sc(NC(=O)c2ccoc2C)c(C(=O)OC)c1C,14.8
COc1cccc(-n2c(SCC(=O)Nc3cc(C)on3)nc3c([nH]c4ccccc43)c2=O)c1,-4.5
O=C(CCc1ccccc1)Nc1nc2ccc(S(=O)(=O)N3CCOCC3)cc2s1,63.8*
O=C(Nc1ccccn1)C(NS(=O)(=O)c1cccc2nsnc12)c1ccccc1 (centres undefined),21.9
CCc1nnc(NC(=O)C2Cc3ccccc3CN2S(=O)(=O)c2cccs2)s1 (centres undefined),50.5*
CC(C)c1ccccc1OCCNS(C)(=O)=O,-11.9
CC(C)(C)C(=O)N=C1SC2CS(=O)(=O)CC2N1c1ccc2c(c1)OCO2 (centres undefined),-3.8
Cn1c(=O)[nH]c(=O)c2c1nc(N1CCCC1)n2CC(O)COc1ccccc1 (centres undefined),-8.3
CN(C=O)CP(=O)(O)CCN1CCCC1=O,-1.2
CCc1ccc(NC(=O)c2ccc3c(c2)C(=O)N(Cc2ccco2)C3=O)cc1,43.2
COc1cccc(Cn2c(=S)[nH]c3ccc(N4CCOCC4)cc3c2=O)c1,9.1
COc1ccc(N2CCN(Cc3cc(=O)oc4c3ccc3ccccc34)CC2)cc1,54.4*
O=C(CSc1nnc(-c2ccc(Cl)cc2)o1)N1CCN(c2ccccc2)CC1,50.0*
CCN(CCNC(=O)Nc1ccc(Cl)cc1)c1ccccc1,-43.4
COc1ccc(C2CC(=O)N3CN(c4ccc(C)c(Cl)c4)CSC3=C2C#N)cc1OC (centres undefined),18.1
CCOC(=O)c1c(NC(=O)c2ccco2)sc2c1CCCCC2,-46.4
CCc1[nH]nc2c1C(c1ccc(Br)s1)C(C#N)=C(N)O2 (centres undefined),-1.0
CC(C)n1cc(/C=C(\C#N)S(=O)(=O)c2ccccc2)c2ccccc21,-40.1
O=C(CSc1nnnn1-c1ccccc1)N1CCc2ccccc21,-5.9
O=C(CCNS(=O)(=O)c1cccc2nonc12)NCc1cccs1,-21.1
